Test results taken from PubChem BioAssay (Tox21).
Results filed as inconclusive are left out. The source made the active and inactive calls. Unless noted, calls follow the shape of the dose curve; as a rule, active = well fitted curve in the direction sought with a large enough effect in the repeat runs; inconclusive = weak or mixed curves; inactive = no such curve, though single readings can be large; an effect the other way counts as inactive or inconclusive.

Tests used:
[1] = target: Peroxisome proliferator-activated receptor gamma (Homo sapiens) (UniProt P37231); assay: qHTS assay to identify small molecule antagonists of the peroxisome proliferator-activated receptor gamma (PPARg) signaling pathway (AID 743191; calls by dose curve; also: nearly all actives have a fitted effect of over 30% in size); settings: HEK293H PPARg-UAS-bla, beta-lactamase ratio, antagonist, 17 h; series mostly up to 62.6 µM
How it was run: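 GeneBLAzer PPARg UAS-bla HEK293H cells carrying a UAS-driven beta-lactamase reporter were plated at 3000 cells/well, preincubated 5 h at 37C, then given compound for 17 h at 37C; LiveBLAzer B/G FRET substrate was read after 1 h at room temperature.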

[2] = qHTS assay to identify small molecule antagonists of the peroxisome proliferator-activated receptor gamma (PPARg) signaling pathway - cell viability counter screen (AID 743194); settings: PPARg-bla HEK293H viability, CellTiter-Glo luminescence, 17 h, co-treated with 50 nM rosiglitazone; series mostly up to 62.6 µM; also: nearly all actives have a fitted effect of over 55% in size; also: potency is read from the fitted curve at half-maximal effect
How it was run: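 PPARg-UAS-bla HEK293H cells were plated, rested 5 h at 37 C, then treated with compounds plus rosiglitazone (50 nM final) for 17 h at 37 C; viability was then read by CellTiter-Glo luminescence after 30 min at room temperature.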

[3] = qHTS assay for small molecule agonists of the antioxidant response element (ARE) signaling pathway - cell viability counter screen (AID 743203; calls by dose curve; also: nearly all actives have a fitted effect of over 55% in size; also: potency is read from the fitted curve at half-maximal effect); settings: ARE-bla HepG2 viability, CellTiter-Glo luminescence, 16 h; series mostly up to 73.3 µM
How it was run: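 CellSensor ARE-bla HepG2 cells, 2,000 per well, rested 5 hrs at 37C/5% CO2, then exposed to compound in DMSO for 16 hrs; viability read as CellTiter-Glo luminescence after 30 min at room temperature, in the reporter wells.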

[4] = qHTS assay for small molecule activators of the heat shock response signaling pathway - cell viability counter screen (AID 743209); settings: HSE-bla HeLa viability, CellTiter-Glo luminescence, 5 h; series mostly up to 62.6 µM; also: nearly all actives have a fitted effect of over 50% in size
How it was run: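 CellSensor HSE-bla HeLa cells, plated overnight at 37 C/5% CO2, were exposed to compounds in DMSO for 5 h at 37 C. Viability was then read in the same wells by CellTiter-Glo luminescence after 30 min at room temperature.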

[5] = qHTS assay for small molecule activators of the heat shock response signaling pathway (AID 743210; active = well fitted activation curve with a large enough effect in the signal ratio in the repeat runs, with a control signal flat, not every such curve was filed as active; the % refers to the signal ratio); settings: HeLa HSE-bla reporter, beta-lactamase ratio, 5 h; series mostly up to 62.6 µM
How it was run: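 HSE-bla HeLa cells (beta-lactamase reporter under heat shock response elements) were exposed to compounds for 5 h at 37 C, then loaded with LiveBLAzer B/G FRET substrate for 2.5 h at room temperature before fluorescence reading.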

[6] = qHTS assay to identify small molecule agonists of the peroxisome proliferator-activated receptor delta (PPARd) signaling pathway - cell viability counter screen (AID 743211); settings: PPARd-bla HEK293H viability, CellTiter-Glo luminescence, 17 h; series mostly up to 62.6 µM; also: nearly all actives have a fitted effect of over 55% in size; also: potency is read from the fitted curve at half-maximal effect
How it was run: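 Luminescent ATP viability assay (CellTiter-Glo, 30 min RT) in UAS-bla HEK293H cells carrying the PPAR delta reporter construct, 3000 cells/well, after a 17 h compound treatment at 37 C.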

[7] = target: Peroxisome proliferator-activated receptor delta (Homo sapiens) (UniProt Q03181); assay: qHTS assay to identify small molecule agonists of the peroxisome proliferator-activated receptor delta (PPARd) signaling pathway (AID 743212; calls by dose curve); settings: HEK293H PPARd-UAS-bla, beta-lactamase FRET ratio, 17 h; series mostly up to 62.6 µM
How it was run: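 GeneBLAzer PPARd UAS-bla HEK293H cells (beta-lactamase reporter under UAS control), plated and rested 5 h at 37 C, then exposed to compounds in DMSO at 37 C; LiveBLAzer B/G FRET substrate added, 2 h room temperature, fluorescence read.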

[8] = target: Peroxisome proliferator-activated receptor delta (Homo sapiens) (UniProt Q03181); assay: qHTS assay to identify small molecule antagonists of the peroxisome proliferator-activated receptor delta (PPARd) signaling pathway (AID 743215; active = well fitted inhibition curve with a large enough effect in the signal ratio in the repeat runs, not every such curve was filed as active; the % refers to the signal ratio;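 also: cells stimulated with agonist L165041 at 300 nM final during compound exposure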); settings: HEK293H PPARd-UAS-bla, beta-lactamase FRET ratio, antagonist, 17 h; series mostly up to 62 µM
How it was run: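 PPARd UAS-bla HEK293H cells were pre-incubated 5 h at 37 C, then given test compounds in DMSO plus agonist L165041 (300 nM final). After 17 h at 37 C, beta-lactamase FRET substrate was added; fluorescence read after 2 h at room temperature.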

[9] = target: Bile acid receptor (Homo sapiens) (UniProt Q96RI1); assay: qHTS assay to identify small molecule antagonists of the farnesoid-X-receptor (FXR) signaling pathway (AID 743217; active = well fitted inhibition curve with a large enough effect in the signal ratio in the repeat runs, not every such curve was filed as active; the % refers to the signal ratio); settings: HEK293T FXR-UAS-bla, beta-lactamase ratio, CDCA-stimulated, 16 h; series mostly up to 62.6 µM
How it was run: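 FXR-UAS-bla HEK 293T cells pre-incubated 5 h at 37 °C, then exposed to compounds with chenodeoxycholic acid (50 uM final) for 16 h at 37 °C. Beta-lactamase reporter read by LiveBLAzer B/G FRET substrate fluorescence after 2 h at room temperature.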

[10] = qHTS assay to identify small molecule agonists of the farnesoid-X-receptor (FXR) signaling pathway - cell viability counter screen (AID 743218); settings: FXR-bla HEK293T viability, CellTiter-Glo luminescence, 16 h; series mostly up to 62.6 µM; also: nearly all actives have a fitted effect of over 45% in size; also: potency is read from the fitted curve at half-maximal effect
How it was run: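 FXR-UAS-bla HEK 293T cells, plated 5 h at 37 C, were exposed to compounds for 16 h at 37 C. CellTiter-Glo was then added to the same wells as the bla readout; luminescence read after 30 min at room temperature.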

[11] = target: Bile acid receptor (Homo sapiens) (UniProt Q96RI1); assay: qHTS assay to identify small molecule agonists of the farnesoid-X-receptor (FXR) signaling pathway (AID 743220; active = well fitted activation curve with a large enough effect in the signal ratio in the repeat runs, not every such curve was filed as active; the % refers to the signal ratio); settings: HEK293T FXR-UAS-bla, beta-lactamase FRET ratio, 16 h; series mostly up to 62.6 µM
How it was run: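 Beta-lactamase reporter under UAS control in GeneBLAzer FXR HEK 293T cells (5000/well) measured with LiveBLAzer FRET substrate after 2 h at room temperature. Compound exposure lasted 16 h at 37C.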

[12] = qHTS assay to identify small molecule antagonists of the farnesoid-X-receptor (FXR) signaling pathway - cell viability counter screen (AID 743221; active = well fitted cell-killing curve with a large enough effect in the repeat runs, not every such curve was filed as active; also: nearly all actives have a fitted effect of over 50% in size; also: potency is read from the fitted curve at half-maximal effect); settings: FXR-bla HEK293T viability, CellTiter-Glo luminescence, 16 h; series mostly up to 62.6 µM
How it was run: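 In GeneBLAzer FXR-UAS-bla HEK 293T cells stimulated with 50 uM chenodeoxycholic acid (final), compounds acted for 16 h at 37 C. Viability was assessed afterwards by CellTiter-Glo luminescence.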

[13] = qHTS assay to identify small molecule that activate the aryl hydrocarbon receptor (AhR) signaling pathway - cell viability counter screen (AID 743086); settings: HepG2-AhR-luc viability, CellTiter-Fluor, 24 h; series mostly up to 70.3 µM; also: nearly all actives have a fitted effect of over 45% in size; also: potency is read from the fitted curve at half-maximal effect
How it was run: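 HepG2-AhR-luc (HG2L7.5c1) cells, 4000/well, were preincubated 5 h at 37C, exposed to compound in qHTS format for 24 hr at 37C, then given CellTiter-Fluor for 30 min; viability was read as fluorescence in the reporter wells.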

[14] = qHTS assay for small molecule agonists of the antioxidant response element (ARE) signaling pathway (AID 743202; active = well fitted activation curve with a large enough effect in the signal ratio in the repeat runs, not every such curve was filed as active; the % refers to the signal ratio); settings: HepG2 ARE-bla reporter, beta-lactamase FRET, 16 h; series mostly up to 73.3 µM
How it was run: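 Read-out: LiveBLAzer B/G FRET substrate fluorescence after 2 h at room temperature, following 16 h compound treatment at 37 C of HepG2 cells carrying an ARE-driven beta-lactamase reporter.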

[15] = qHTS assay to identify small molecule antagonists of the peroxisome proliferator-activated receptor delta (PPARd) signaling pathway - cell viability counter screen (AID 743213); settings: PPARd-bla HEK293H viability, CellTiter-Glo luminescence, 17 h; series mostly up to 62 µM; also: nearly all actives have a fitted effect of over 50% in size; also: potency is read from the fitted curve at half-maximal effect
How it was run: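 PPARd-bla HEK293H cells were treated with compounds plus agonist L165041 (300 nM final) for 17 h at 37 C. Viability was then read in the same wells by CellTiter-Glo luminescence after 30 min at room temperature.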

[16] = target: Vitamin D3 receptor (Homo sapiens) (UniProt P11473); assay: qHTS assay to identify small molecule agonists of the vitamin D receptor (VDR) signaling pathway (AID 743222; calls by dose curve); settings: HEK293T VDR-UAS-bla, beta-lactamase FRET ratio, 16 h; series mostly up to 63.5 µM
How it was run: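 VDR-bla cells were plated 4 h at 37C/5% CO2, then exposed to compounds in DMSO for 16 h. After LiveBLAzer B/G FRET substrate addition and 2 h at room temperature, beta-lactamase reporter fluorescence was read.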

[17] = target: Vitamin D3 receptor (Homo sapiens) (UniProt P11473); assay: qHTS assay to identify small molecule antagonists of the vitamin D receptor (VDR) signaling pathway (AID 743223; active = well fitted inhibition curve with a large enough effect in the signal ratio in the repeat runs, not every such curve was filed as active; the % refers to the signal ratio); settings: VDR-UAS-bla HEK293T, beta-lactamase FRET ratio, 16 h; series mostly up to 61 µM
How it was run: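 Agonist 1alpha,25-dihydroxyvitamin D3 (3 nM in well) was added with each compound to VDR-bla cells preincubated 4 h. Cells stood 16 h at 37C, then FRET substrate 2 h at room temperature; fluorescence intensity recorded.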

Measured: Potency

Chain of Peroxisome proliferator-activated receptor gamma (Homo sapiens) (P37231 whole entry, looked up): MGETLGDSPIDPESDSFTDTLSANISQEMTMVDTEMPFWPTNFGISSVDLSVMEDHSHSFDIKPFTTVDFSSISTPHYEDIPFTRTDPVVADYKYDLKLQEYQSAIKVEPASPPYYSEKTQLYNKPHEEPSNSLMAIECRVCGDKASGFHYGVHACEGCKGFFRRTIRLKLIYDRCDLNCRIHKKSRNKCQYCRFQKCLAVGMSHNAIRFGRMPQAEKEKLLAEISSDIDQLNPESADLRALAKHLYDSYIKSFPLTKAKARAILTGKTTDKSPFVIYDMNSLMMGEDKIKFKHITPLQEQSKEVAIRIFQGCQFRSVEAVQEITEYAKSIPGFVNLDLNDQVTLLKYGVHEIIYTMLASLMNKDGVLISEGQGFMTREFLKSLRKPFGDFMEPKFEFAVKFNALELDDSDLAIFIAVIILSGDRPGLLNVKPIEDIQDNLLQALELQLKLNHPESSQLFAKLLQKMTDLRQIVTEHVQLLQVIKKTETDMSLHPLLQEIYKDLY
Chain of Vitamin D3 receptor (Homo sapiens) (P11473 whole entry, looked up): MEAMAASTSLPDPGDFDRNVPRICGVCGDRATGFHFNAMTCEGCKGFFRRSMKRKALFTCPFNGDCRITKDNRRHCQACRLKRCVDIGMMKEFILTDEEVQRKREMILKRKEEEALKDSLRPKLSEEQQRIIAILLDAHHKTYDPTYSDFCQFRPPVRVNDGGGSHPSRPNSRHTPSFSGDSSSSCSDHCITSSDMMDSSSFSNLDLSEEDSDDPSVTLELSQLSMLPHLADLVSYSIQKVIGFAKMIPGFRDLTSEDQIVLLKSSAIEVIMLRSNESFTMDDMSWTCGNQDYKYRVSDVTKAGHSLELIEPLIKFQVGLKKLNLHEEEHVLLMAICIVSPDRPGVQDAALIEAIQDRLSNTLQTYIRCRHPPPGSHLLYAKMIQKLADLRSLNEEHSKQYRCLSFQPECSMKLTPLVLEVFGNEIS
Chain of Bile acid receptor (Homo sapiens) (Q96RI1 whole entry, looked up): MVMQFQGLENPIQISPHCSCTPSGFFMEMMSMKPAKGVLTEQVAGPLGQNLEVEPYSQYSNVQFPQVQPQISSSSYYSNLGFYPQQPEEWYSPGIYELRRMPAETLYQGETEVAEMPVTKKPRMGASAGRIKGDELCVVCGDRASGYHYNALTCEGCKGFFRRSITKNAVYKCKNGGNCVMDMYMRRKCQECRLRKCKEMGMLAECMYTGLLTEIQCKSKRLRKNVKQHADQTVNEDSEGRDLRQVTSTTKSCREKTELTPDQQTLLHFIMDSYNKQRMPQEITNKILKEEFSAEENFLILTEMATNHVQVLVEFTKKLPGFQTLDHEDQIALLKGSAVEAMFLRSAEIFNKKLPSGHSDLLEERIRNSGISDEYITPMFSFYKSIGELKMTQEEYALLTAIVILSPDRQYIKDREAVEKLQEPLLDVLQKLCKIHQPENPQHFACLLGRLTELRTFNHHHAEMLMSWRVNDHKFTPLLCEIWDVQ
Chain of Peroxisome proliferator-activated receptor delta (Homo sapiens) (Q03181 whole entry, looked up): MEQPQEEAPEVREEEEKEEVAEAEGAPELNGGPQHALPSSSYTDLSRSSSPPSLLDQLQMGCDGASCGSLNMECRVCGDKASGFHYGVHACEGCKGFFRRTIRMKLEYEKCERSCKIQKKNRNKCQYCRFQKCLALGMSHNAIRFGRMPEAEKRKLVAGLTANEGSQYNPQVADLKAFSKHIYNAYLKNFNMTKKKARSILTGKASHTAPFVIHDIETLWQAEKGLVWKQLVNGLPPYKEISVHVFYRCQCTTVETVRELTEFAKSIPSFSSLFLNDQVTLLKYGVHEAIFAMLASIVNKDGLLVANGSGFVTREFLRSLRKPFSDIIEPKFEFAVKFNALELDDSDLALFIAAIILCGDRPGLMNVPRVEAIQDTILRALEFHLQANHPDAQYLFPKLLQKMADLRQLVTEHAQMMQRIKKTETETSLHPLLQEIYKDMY

O=C(O)C1(C(=O)O)CCC1.[NH2-].[NH2-].[Pt+2]
not listed: [13] | [14] | [15] | [16] | [17]
inactive: all other assays above

O=C(O)c1nc(Cl)c(Cl)c(Cl)c1Cl
inactive: [13] | [2] | [3] | [4] | [5] | [6] | [7] | [10] | [12]

CCN(CC)c1ccc(C(=C2C=CC(=[N+](CC)CC)C=C2)c2cc(S(=O)(=O)O)ccc2S(=O)(=O)[O-])cc1
not listed: [1] | [4] | [6] | [7] | [8] | [13] | [17]
inactive: all other assays above

NS(=O)(=O)c1ccc(N2CCCCS2(=O)=O)cc1
not listed: [1] | [4] | [7] | [8] | [13] | [17]
inactive: all other assays above

CCc1cc(C2=C(C(=O)O)N(c3ccccc3C(F)(F)F)S(=O)(=O)c3ccccc32)cc2c1OCO2
active: [13] 21.4 µM | [3] 6.04 µM
inactive: [2] | [4] | [5] | [6] | [8] | [12]

COc1ccc2cccc(CCNC(C)=O)c2c1
not listed: [7] | [8] | [9] | [11] | [13]
inactive: all other assays above

CCCC(=O)Nc1ccc(O)c(C(C)=O)c1
inactive: [2] | [14] | [3] | [4] | [5] | [7] | [10] | [12]

CCOC(=O)C(=O)CCc1ccccc1
not listed: [2] | [9] | [11] | [13] | [16] | [17]
inactive: all other assays above

Cc1ccc(C(=O)Oc2ccc(C(O)CNC(C)(C)C)cc2OC(=O)c2ccc(C)cc2)cc1 (stereo unspecified)
active: [6] 29.8 µM
inactive: [2] | [5] | [11] | [12]

O[C@@H](COc1cccc2ncccc12)CN1CCN(C2c3ccccc3[C@@H]3[C@H](c4ccccc42)C3(F)F)CC1 (stereo partly specified)
active: [2] 13.3 µM | [3] 15 µM | [6] 9.44 µM | [15] 23.7 µM | [10] 15 µM | [12] 21.1 µM
inactive: [4] | [7]

O=C(NCC1CN(c2ccc(N3CCOCC3=O)cc2)C(=O)O1)c1ccc(Cl)s1 (stereo unspecified)
not listed: [1] | [8] | [9] | [11] | [13] | [15]
inactive: all other assays above

COCCCN1CCC(NC(=O)c2cc(Cl)c(N)c3c2OCC3)CC1
not listed: [7] | [8] | [9] | [11] | [13]
inactive: all other assays above

Nc1ccc([N+](=O)[O-])c(C(F)(F)F)c1
not listed: [8] | [9] | [13] | [16]
inactive: all other assays above

CN(C)CCOC(c1ccccc1)c1ccc(Br)cc1 (stereo unspecified)
inactive: [3] | [4] | [5] | [7] | [9] | [11] | [16] | [17]

CC(C)Cc1ccc(C(C)C(=O)OCc2ccccn2)cc1 (stereo unspecified)
not listed: [13] | [14] | [16]
inactive: all other assays above

CN1Cc2cc(C(=O)N3CCC(C4CCNCC4)CC3)ccc2NC(CC(=O)O)C1=O (stereo unspecified)
not listed: [1] | [8] | [9] | [11] | [13] | [16] | [17]
inactive: all other assays above

CC(C)(O)c1ccc(CNC(=O)c2cccnc2Oc2ccc(F)cc2)cc1
not listed: [1] | [9] | [11] | [14] | [16] | [17]
inactive: all other assays above

CC(C)O.CC(C)O.CCOC(=O)/C=C(\C)O.CCOC(=O)/C=C(\C)O.[Ti]
inactive: [13] | [2] | [3] | [4] | [5] | [15] | [10] | [17]

Cc1ccc(C(C)OC(=O)C2(C)CCC(C(=O)O)C2(C)C)cc1 (stereo unspecified)
inactive: [2] | [3] | [4] | [5] | [7] | [10] | [12] | [16]

CCCCC
not listed: [1] | [2] | [6] | [13] | [16]
inactive: all other assays above
